The full list was thinned out, with hits kept by preference.
Pf Dd2 growth: Plasmodium falciparum Dd2 growth inhibition. P. falciparum Dd2 growth, SYBR Green, 72 h. Potency, µM (series often up to 28.9 µM), for inactives: at the highest dose activity, negative = inhibition, most hits filed as inhibitors. 4.3% of 120,000 active. AID 1347417; active = well fitted inhibition curve with a large enough effect;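 also: plate controls were DMSO vehicle for no effect and reference drug for full effect; nearly all actives have a fitted effect of over 65% in size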
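Readout: SYBR Green fluorescence, 485 nm excitation, 535 nm emission, after ~16 h lysis at 37C. Before that, Dd2-infected red cells (2.5% hematocrit) grew 72 h with compound, 29 uM top final concentration.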
* hit, by the source's call; i = inactive; [ ] = another dose, or the depositor's remark. Potency is read from the fitted curve at half-maximal effect.

SMILES	Pf Dd2 growth
Cc1ccc(N2C(=O)c3n[nH]c(C)c3C2c2ccc(Cl)cc2)cc1 (stereo not given)	-18%
O=C(c1ccccc1)N1CCn2c(nn(-c3ccc(F)cc3F)c2=O)C1	5%
c1ccc(-c2ccc(CNCc3cccs3)o2)cc1	i
Cc1ccc(S(=O)(=O)N2C[C@H](F)C[C@@H]2C(=O)N2CCOCC2)cc1Cl	-23%
COc1ccc(NC(=O)CCSc2nc(-c3ccco3)cc(C(F)(F)F)n2)cc1	i
O=C(Nc1cc(F)ccc1F)C1CN(S(=O)(=O)c2cccnc2)CC12CCCCC2 (stereo not given)	-20%
Cc1ccc(CN2CCC3(CC2)NC(=O)c2ccccc2O3)cc1	-4%[44.1 µM]
O=C(c1ccc2c(c1)[nH]c(=O)n2C1CCC(O)CC1)N1CC[C@H]2CNC[C@H]21 (stereo not given in full)	15%
CCN(C(=O)Cn1cnc2onc(-c3ccc(F)cc3)c2c1=O)c1ccc(OC)cc1	11µM*
N#Cc1ccc(CN2CCCC3(COc4ccccc4C(=O)N3)C2)cc1 (stereo not given)	-24%
O=C1CCN(C2CCC2)CCCC(c2nc(-c3cccnc3)no2)CCN1 (stereo not given)	-6%
COCCc1noc(CN(C)c2cc(C3CC(O)C3)nc(C)n2)n1 (stereo not given)	5%
COc1ccccc1C(=O)Nc1ccc(-c2nc3cc(C)cc(C)c3o2)cc1	3%
COc1ccc(C2c3c(oc4ccc(C)cc4c3=O)C(=O)N2CCCN2CCOCC2)cc1OC (stereo not given)	-7%
O=C(O)c1ccc(CN2CC[C@H](c3nnc(-c4cccnc4)o3)C2)cc1	-5%[44.1 µM]
CCC(=O)N1CCN(C2CCN(CCOC)C2=O)CC1 (stereo not given)	-6%
O=C(CCc1c[nH]c2ccccc12)NC1CCCc2c1[nH]c1ccc(F)cc21 (stereo not given)	i
O=C(NCc1ccccc1)c1ccc(CSc2nc3cccnc3n2Cc2ccccc2F)cc1	3%
O=C(Cn1c(=O)c2c(n1Cc1ccccc1)CN(Cc1ccccc1)CC2)Nc1cccc(F)c1	-9%
COc1ccc(NC(=O)c2cc3c(=O)n(C)c4ccccc4c3s2)cc1Cl	4%
CCc1ccc2oc(C(=O)Nc3nc(-c4ccccc4)ns3)c(C)c2c1	31%
Cc1ccc2cc(CCC(=O)NCCCN3CCCC3=O)c(=O)[nH]c2c1	4%
O=C(NC1CCCCC1)c1cc2n(n1)CC(c1ccc(Cl)cc1)OC2 (stereo not given)	-24%
COc1cc(C2C(C(=O)Nc3ccc(Cl)cc3)=C(C)Nc3nc(SC)nn32)cc(OC)c1OC (stereo not given)	-5%
CCc1nnc2ccc(N3CCN(C)CC3)nn12	-1%
SMILES	Pf Dd2 growth
CN(Cc1n[nH]c2c1CCCCC2)C(=O)c1cn(CC2CCCCC2)nn1	i
Cc1cccc(NC(=O)N2CCC3(CC2)SCC(=O)N3Cc2ccccc2)c1C	i
Cc1ccsc1CN1CCCCCCNC(=O)[C@@H]2CCC[C@@H]21	8.9µM*
Cc1cc(C)n(Cc2ccc(C(=O)N3CCCC(CO)CCNC(=O)CC3)o2)n1 (stereo not given)	-11%
COc1ccc(OCC(=O)Nc2cc(-c3nc4ccccc4s3)ccc2C)cc1	3%
O=C(NCCc1cccc(F)c1)C1CC(=O)N(c2n[nH]c3cccc(F)c23)C1 (stereo not given)	-8%
CC(=O)c1c(C)nn(CC(=O)NCc2c(C)ncc3c2CCNC3)c1C	-1%
CC[C@H]1CN(C(=O)Nc2cccc(OC)c2)CC[C@H]1CC(=O)NCc1ccccc1	13µM*
Cc1noc([C@@H]2CN(C(=O)CC(C)(C)C)C[C@H]2CO)n1	1%
O=C(NCc1ccc(F)cc1)c1csc(N2CCN(c3ccccc3F)CC2)n1	i
CCc1sc(NC(=O)CC[C@H]2NC(=O)c3ccccc3NC2=O)nc1C(=O)OC	i
COc1ccc(C(=O)N2CCCN(S(=O)(=O)c3ccccc3)CCC(=O)NCC2)cc1F	-19%
Cc1ccc(C2C=C(c3ccc(Cl)cc3)Nc3nc(NC(=O)c4ccco4)nn32)cc1 (stereo not given)	3.5µM*
Cc1ccc(CNC(=O)c2c[nH]c3ccc(S(=O)(=O)N4CCOCC4)cc3c2=O)cc1	-22%
N#Cc1ccc(CN2CC3(C2)NC(=O)c2ccccc2O3)cc1	i
Cc1cnc(C(=O)N2CC(N(C)Cc3cccnc3)C2)cn1	1%
COc1ccc(CCCN2C(=O)O[C@@H]3CN(C(=O)C4CCOCC4)C[C@@H]32)cc1	3%
O=[S+]1([O-])NC2(CCN(CC3CCCCC3)CC2)CNc2ccccc21	i
COC(=O)[C@@H]1Cc2ncn(Cc3ccccc3)c2CN1S(=O)(=O)Cc1ccccc1	11µM*
O=S(=O)(Nc1nc2n(n1)C(c1ccc(F)cc1)C=C(c1ccc(Cl)cc1)N2)c1ccccc1 (stereo not given)	11%
CCN(CC)CCCNc1oc(/C=C/c2ccc(OC)c(OC)c2)nc1C#N	2.5µM*
COc1cc2c(cc1OC)C(COc1ccc3c(C)cc(=O)oc3c1)N(C(=O)c1ccc(C)c(C)c1)CC2 (stereo not given)	5µM*
Cc1ccc(CN2C(=O)[C@@H]3C[C@@H](O)CN3C3(CN(CC(C)C)C3)C2=O)o1	-6%[44.1 µM]
CC1=NS(=O)(=O)N(C)C=C1C(=O)OCc1nc(-c2ccc(F)cc2)no1	56%
CC(C)CCC(=O)N1CCC(OC2CCN(Cc3ccccc3)CC2)CC1	-27%
SMILES	Pf Dd2 growth
CC(C)c1ccc(NC(=O)O[C@@H]2CO[C@H]3[C@@H]2OC[C@@H]3NC(=O)c2ccccc2)cc1	7%[44.1 µM]
COc1ccc(C(=O)Nc2nc3n(n2)C(c2ccc(Cl)cc2)C=C(c2ccccc2)N3)cc1OC (stereo not given)	7.9µM*
CCN(CC)CCCNC(=O)c1ccc2c(Cl)c3c(nc2c1)CCCC3	11µM*
COc1ccc2[nH]cc(CCNC(=O)CN3CCCc4nc(C5CC5)ncc4C3=O)c2c1	i
CC(C)Nc1ccnc(N2CCN(Cc3ccccc3F)C(CCO)C2)n1 (stereo not given)	-22%
COc1ccc(C(=O)N2CCCc3nc(C)nc(-c4ccc(O)cc4)c3C2)cc1	-13%
Cc1cc(C)cc(N2C(=O)CSC23C(=O)N(CC(=O)Nc2ccc(F)cc2F)c2ccccc23)c1 (stereo not given)	10µM*
CN(C1CCCCC1)S(=O)(=O)c1ccc2c(c1)c(=O)c(C(=O)N1CCN(c3ccccc3F)CC1)cn2C	0.89µM*
CS(=O)(=O)N1CCCN(Cc2ccccn2)CCNC(=O)CC1c1ccccc1 (stereo not given)	-5%
O=C1CC2CCN(Cc3ccc(F)cc3)CC2CCN1 (stereo not given)	4%[44.1 µM]
Cc1ncsc1CN1CCCCCNC(=O)CC1c1ccccc1 (stereo not given)	-2%
CC(C)c1noc(-c2cn(C3CCN(C(=O)c4nccc5ccccc45)C3)nn2)n1 (stereo not given)	20%
CN1C[C@@H](NC(=O)COc2ccccc2)C[C@H]1c1nc(-c2cccnc2)no1	-4%[44.1 µM]
COCCNc1ccc(-c2noc([C@@H]3CCCN3C3CCC3)n2)cn1	i
Cc1oc(-c2cccc(Oc3ccccc3)c2)nc1CN1CC[C@H](N(C)C)C1	-13%
Cc1ccc(CNC(=O)C2CCc3nc(N4CCN(C(=O)C(C)C)CC4)sc3C2)o1 (stereo not given)	7.9µM*
COCC(=O)N(C1CCOCC1)C1CCN(C(=O)c2ccccc2F)CC1	-3%
O=C(O)Cn1nc(C2CCCC2)nc1-c1cccc(Cn2cccn2)c1	-5%
Fc1ccccc1N1CCN(c2ncc3c(n2)CCN(Cc2cc(Br)cs2)C3)CC1	-19%
CCC(=O)N1CCCC(c2nc(-c3cccnc3)no2)CCNC(=O)CC1 (stereo not given)	9%
CN1CCC(Oc2ncccc2C(=O)O)CC1	33%
CCC1CCCCN1CCCNC(=O)c1cc2c(Cl)nc3ccc(C)cc3c2s1 (stereo not given)	3.5µM*
